Source: PubChem BioAssay (National Center for Advancing Translational Sciences (NCATS))
Six1-Eya2 inh – blocks human Six1 binding to Eya2; AlphaScreen GST-Six1/His-Eya2 binding, biochemical; hits give low values; activity change, % (concentration not given with the values); 360,000 compounds, 0.56% hits; AID 651725; in the data active = activity change below about -65%; inconclusive = mostly about -30% to -63%; also: % is scaled to controls: 0 for no effect and ±100 for the full control effect
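AlphaScreen with GST-Six1 and His-Eya2 (5X mix: 250 nM and 500 nM), glutathione donor and nickel acceptor beads; buffer 50 mM Tris pH 8.0, 300 mM NaCl, 1 mM TCEP; 1 h at 37 C in the dark.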
CtBP-E1A blk – blocks the CtBP interaction with E1A; AlphaScreen GST-E1A/His-CtBP binding, 1536-well; hits give low values; activity change, % (no concentration beside the values); 340,000 compounds, 0.49% hits; AID 651724; in the data active = activity change below about -65%; inconclusive = mostly about -30% to -63%; also: % is scaled to controls: 0 for no effect and ±100 for the full control effect
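Steps: dispense buffer (Tris pH 8.0, NaCl 300 mM, TCEP 1 mM, BSA, Tween 20); add 5X protein mix (GST-E1A, His-CtBP, 125 nM each); pin 23 nL compound; 2 h at 37 °C, dark; add 5X beads (50 ug/mL); 1 h; read.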
HP1b chromo inh – HP1-beta chromodomain-methylated histone interaction inhibition. P83916. 390,000 compounds, 0.56% hits. AlphaScreen HP1-beta / biotin-H3K9me3 peptide binding. Potency, µM (doses to about 114 µM), inactives show top-dose activity change, negative = inhibition, most hits filed as inhibitors; also: potency is read from the fitted curve at half-maximal effect; nearly all actives have a fitted effect of over 70% in size
Target sequence (P83916 whole entry, looked up): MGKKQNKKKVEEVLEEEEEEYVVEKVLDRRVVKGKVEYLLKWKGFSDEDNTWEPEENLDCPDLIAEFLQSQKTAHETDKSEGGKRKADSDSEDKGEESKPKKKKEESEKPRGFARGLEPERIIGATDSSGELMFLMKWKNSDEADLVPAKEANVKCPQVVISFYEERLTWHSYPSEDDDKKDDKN
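Compound inhibition of the preformed complex between 50 nM HP1-beta and 50 nM biotinylated H3K9me3 peptide was read by AlphaScreen. Buffer was PBS pH 7.4 with 0.01% Tween-20. Incubations ran 30 min at room temperature, with 10 ug/mL donor/acceptor beads.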
JMJD2A Tudor – blocks the human JMJD2A Tudor domain | Potency, µM (titrated, usually from 114 µM), inactives show top-dose activity change, negative = inhibition, actives largely listed as inhibitors | 390,000 compounds, 4.4% hits | O75164 | AlphaScreen JMJD2A-Tudor / H3K4me3 peptide binding | AID 504339; also: potency is read from the fitted curve at half-maximal effect; % is scaled to controls: 0 for no effect and ±100 for the full control effect; nearly all actives have a fitted effect of over 50% in size
BAZ2B block – BAZ2B (human) inhibition; Q9UIF8; AlphaScreen BAZ2B-H3K14Ac peptide displacement; Potency, µM (doses to about 114 µM), for inactives: top-dose activity change, negative = inhibition, most hits filed as inhibitors; 360,000 compounds, 4.4% hits; AID 504333; also: potency is read from the fitted curve at half-maximal effect; % is scaled to controls: 0 for no effect and ±100 for the full control effect; nearly all actives have a fitted effect of over 60% in size
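AlphaScreen displacement: compounds (up to 110uM) incubated 30 min at room temperature with a preformed 50 nM BAZ2B/50 nM biotinylated H3K14Ac peptide complex in PBS pH 7.4 with Tween-20. Donor and acceptor beads at 10 ug/mL final added, 20 min light-protected before reading.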
G9a block – blocks human histone lysine methyltransferase G9a; Q96KQ7; G9a H3K9 monomethylation, AlphaScreen, 2 h; Potency, µM (titrated, usually from 102 µM), for inactives: at the highest dose activity, negative = inhibition, hits mostly inhibitors; 350,000 compounds, 8.8% hits; also: potency is read from the fitted curve at half-maximal effect; % is scaled to controls: 0 for no effect and ±100 for the full control effect; nearly all actives have a fitted effect of over 75% in size
Target sequence (Q96KQ7 913-1193 limits assumed): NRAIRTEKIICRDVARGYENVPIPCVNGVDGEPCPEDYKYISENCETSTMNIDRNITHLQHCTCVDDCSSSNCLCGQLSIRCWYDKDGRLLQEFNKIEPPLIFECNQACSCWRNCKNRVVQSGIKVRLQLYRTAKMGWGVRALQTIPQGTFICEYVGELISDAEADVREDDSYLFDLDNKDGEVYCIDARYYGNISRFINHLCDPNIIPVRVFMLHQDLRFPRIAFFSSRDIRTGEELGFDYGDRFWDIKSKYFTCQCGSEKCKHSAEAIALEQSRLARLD
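Quantitative HTS format: methyltransferase activity on a biotin-tagged H3K9 peptide is measured by AlphaScreen, using a rabbit anti-monomethyl-H3K9 antibody with streptavidin donor and anti-IgG acceptor beads. Final levels are 20 nM enzyme, 500 nM peptide, 20 uM SAM; 2 h RT.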
* marks the source's active call; other numbers are inactive results; ? = inconclusive; . = not tested or not shown; [ ] = another dose, or the depositor's remark. An excerpt weighted towards active compounds, which were near 10% of everything screened. Unless noted, calls follow the shape of the dose curve; as a rule, active = well fitted inhibition curve with a large enough effect; inconclusive = small, poorly fitted or top-dose-only effect; inactive = no such curve, though single readings can be large or run the other way.

SMILES	Six1-Eya2 inh	CtBP-E1A blk	HP1b chromo inh	JMJD2A Tudor	BAZ2B block	G9a block
CC1(C)O[C@@H]2[C@H](O1)[C@@H](COS(=O)(=O)O)O[C@H]2n1c(=S)[nH]c2c(=O)[nH]c(N)nc21	-9	-2	-24%	20µM*	-6%	13%[2.33 µM]
Cc1ccc(C(=O)Nc2ccc(N3CCN(S(C)(=O)=O)CC3)cc2)cc1C	15	-27	6%	-10%	-17%	-1%
COc1ccc2sc(-c3ccccc3OC)c(-c3ccc(OCCN(C)C)cc3)c2c1	-26	-27	-35%	50µM*	.	.
CCOC(=O)c1sc(=S)n(-c2ccccc2)c1C	7	1	-11%	-1%	-19%	?
Fc1ccccc1CCNc1c2c(nc3ncnn13)CCCC2	-5	-11	47%	-7%	-4%	50µM*
O=C(O)C1CCN(C(=O)COc2ccc3c4c(c(=O)oc3c2)CCC4)CC1	-2	0	36%	4%	?	50µM*
CCc1ccc2oc(C(=O)N(Cc3cccc(Cl)c3)Cc3ccco3)c(C)c2c1	.	.	57%	44%	11%	56%[59 µM]
Cc1ccc(C)c(NNC(=O)C(=O)NNc2cc(C)ccc2C)c1	13	6	13%	?	-35%	28µM*
O=C(C1CCN(S(=O)(=O)c2ccccc2)CC1)N1CCc2ccccc21	3	5	30%	-11%	-6%	.
CCOc1ccc(S(=O)(=O)O)c2cccnc12	.	.	.	.	.	6%[12.7 µM]
CCOC(=O)C1CCCN(c2c(NCCCN(C)c3ccccc3)c(=O)c2=O)C1 (stereo not given)	-2	0	34%	-13%	0%	56µM*
COc1ccc(NC(=O)c2c(C)oc3ccc(O)c(CN4CCN(C)CC4)c23)cc1Cl	.	.	24%	-18%	-16%	-3%[59 µM]
Cc1occc1C(=O)NCc1cccc(CNC(=O)c2ccoc2C)c1	-15	-21	?	56µM*	50µM*	22µM*
COc1cc2c(cc1OC)CN(c1nc(CN3CCOCC3)nc3sc4c(c13)CCC(C)C4)CC2 (stereo not given)	?	?	?	25µM*	32µM*	14µM*
CCOC(=O)N/N=C/c1cc(C)n(-c2cccc3ccccc23)c1C	-9	-9	?	-42%	?	4.5µM*
COc1ccc(N(C(=O)c2ccc(Cl)cc2)S(=O)(=O)c2ccc(C)cc2)cc1	.	.	32%	-4%	3%	11%[59 µM]
NC(=O)NC(c1ccccc1)c1ccccc1	2	11	26%	-1%	-1%	-1%[59 µM]
Cc1ccc(NC(=O)CN2C(=O)S/C(=C\c3cc(Cl)c(OCC(=O)O)c(Cl)c3)C2=O)cc1	-4	.	20µM*	45µM*	40µM*	40µM*
O=C(C1CC1)N1CCc2cc(Br)cc(S(=O)(=O)N3CCCCCC3)c21	-7	-7	37%	-9%	5%	-38%
CCOC(=O)c1cc(C(=O)OCC)c(=O)[nH]c1C	3	5	14%	-10%	26%	24%
Cc1ccc(CNC(=O)C2CCCCN2S(=O)(=O)c2ccc(F)cc2)cc1 (stereo not given)	.	.	17%	6%	3%	-10%[59 µM]
CS(=O)(=O)c1ccc(N)cc1	6	2	43%	-9%	8%	45µM*
COC(=O)CSc1ccccc1C(=O)OC	7	6	31%	-2%	8%	?
Cc1cccc(OCc2nnc(SCCC(=O)O)n2-c2ccccc2)c1	5	-2	40%	-5%	79µM*	-47%[0.501 µM]
CC(=O)N1CCc2cc(C(=O)CN3CCCCC3)ccc21	0	1	36%	-26%	3%	50µM*
SMILES	Six1-Eya2 inh	CtBP-E1A blk	HP1b chromo inh	JMJD2A Tudor	BAZ2B block	G9a block
CC(Nn1cnnc1)c1cc(Cl)ccc1O (stereo not given)	-1	-1	29%	-10%	-13%	-4%
O=C(COC(=O)/C=C/c1ccc(Cl)cc1)Nc1cccc(S(=O)(=O)NC2=NCCCCC2)c1	-7	-84*	19%	-23%	.	.
Clc1ccc(-c2nn3c(C4COc5ccccc5O4)nnc3s2)cc1 (stereo not given)	-3	11	?	-23%	-22%	7.1µM*
COCCCNC(=O)/C(C#N)=C/c1c(N2CCN(C)CC2)nc2c(C)cccn2c1=O	-3	12	3%	-14%	5%	15%[2.33 µM]
CCN(CC)S(=O)(=O)c1ccc2c(c1)c(=O)c(C(=O)N1CCN(c3cc(C)ccc3C)CC1)cn2C	.	.	14%	-24%	.	-1%[59 µM]
COc1ccc(C(=O)NCCn2cc(SCC(=O)Nc3ccc4c(c3)OCCO4)c3ccccc32)cc1	.	.	47%	-30%	-7%	-4%[59 µM]
CCCCN1CC2([N+](=O)[O-])C=CC(=O)C([N+](=O)[O-])(C1)C2CC(=O)c1ccccc1 (stereo not given)	-12	-12	17%	-9%	-6%	45µM*
COc1ccc(NC(=O)c2cc(CN3CCCC3)on2)cc1Cl	.	.	16%	-27%	-20%	-25%[59 µM]
CCCn1nc(C(=O)Nc2nc(-c3ccccn3)cs2)c2ccccc2c1=O	-77*	-86*	30%	56µM*	?	44%[12.7 µM]
CC1(C)CCCN(C(=O)c2coc(=O)c(Br)c2)C1	?	10	-95%	18µM*	20µM*	.
CCOc1ccc(C(=O)NCC(=O)OCc2cc(C(C)=O)ccc2OC)cc1	-1	-12	5%	-4%	8%	45µM*
CCOC(=O)c1c(C)oc2nc(C)nc(NCC3CCN(Cc4ccccc4C)CC3)c12	.	.	23%	-23%	5%[57.1 µM]	-14%[59 µM]
CN(C)c1ccc(-c2nc(-n3ccnc3)c3ccccc3n2)cc1	.	.	.	.	.	5%[0.501 µM]
Cc1cc(Cl)ccc1NS(=O)(=O)c1cc2[nH]c(=O)c(=O)[nH]c2cc1C	.	.	14%	-13%	-13%	3%[59 µM]
COc1cccc(C2=NOC(C(=O)Nc3ccc4c(c3)OCO4)C2)c1OC (stereo not given)	-14	.	0%	-12%	-8%	45µM*
COc1ccc(S(=O)(=O)Nc2cc(C(=O)NCCC(C)C)ccc2N2CCOCC2)cc1	24	36	39%	-12%	-30%	50µM*
CC1CCN(c2nc3ccc(C(=O)NCCCN4CCCCC4)cc3s2)CC1	-6	-2	36%	-15%	6%	.
COc1cccc(C(=O)NCCS(=O)(=O)N(C)C2CCCCC2)c1	6	-3	19%	-9%	-6%	22µM*
Cc1cc(C)cc(NC(=O)CCS(=O)(=O)c2cccc3nsnc23)c1	.	.	7%	-23%	-6%	-7%[59 µM]
CC1CCc2c(sc(NC(=O)CCC(=O)O)c2C(=O)NC2CC2)C1 (stereo not given)	7	1	?	?	-36%	8.9µM*
C#CCOCCOCCOCCNc1nc(N2CCN(C(=O)CCCCCCCCCCNC(=O)[C@H](CCCCN)n3cc(C)nn3)CC2)nc(N2CCN(C(=O)CCCCCCCCCCNC(=O)[C@H](CCCN=C(N)N)n3cc(C[C@@H](C)CC)nn3)CC2)n1	-13	-22	?	56µM*	?	-7%[2.33 µM]
ClC(Cl)(c1nnnn1-c1ccccc1)c1nnnn1-c1ccccc1	12	13	?	20µM*	56µM*	0.56µM*
